This note sets out measurements from PubChem BioAssay (EPA / NIEHS).

Where a structure was tested more than once in an assay, its records may differ in their call. Active and inactive are the calls of the source. How the source made its calls: active means hit-call score of the fitted dose curve at least 0.9, where 1 is the maximum; inactive means score below 0.9.

The nature of experiment [1]: ATG_E_Box_CIS: Attagene CIS-FACTORIAL HepG2 Assay for human Enhancer Box (E-box) (AID 2282936). The note with it: HepG2 E-box cis-reporter transcription, actives raise or lower the signal. In short, it runs like this:
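DMSO served as negative control and baseline for bidirectional fitting. Human hepatoma HepG2 cells, transiently transfected with cis-reporter constructs, were dosed 24 h; reporter mRNA read by RT-PCR and capillary electrophoresis.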

Experiment [2] is described as follows: ATG_M_61_CIS: Attagene CIS-FACTORIAL HepG2 Assay for M61 Transcription Factor (Internal Marker) (AID 2282937). The note with it: HepG2 Attagene CIS-FACTORIAL M61 internal marker reporter; actives raise or lower the signal. An outline of the steps: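 Fluorescence from labelled cDNA fragments, separated by capillary electrophoresis, quantifies reporter induction. HepG2 cells bearing transiently transfected cis-promoter MRTUs were incubated with test chemical for 24 h; DMSO defined baseline for gain/loss fitting.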

A short description of experiment [3]: ATG_EGR_CIS: Attagene CIS-FACTORIAL HepG2 Assay for human Early Growth Response 1 (EGR1) (AID 2282938). The note with it: HepG2 Attagene CIS-FACTORIAL EGR reporter mRNA; actives raise or lower the signal. In short, it runs like this: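 Cell-based multiplex transcription assay: HepG2 carrying transfected cis-element reporter units, 24 h chemical treatment. Fluorescence from capillary electrophoresis of RT-PCR products gives mRNA levels; fitting is bidirectional relative to DMSO.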

Experiment [4] is described as follows: ATG_M_19_CIS: Attagene CIS-FACTORIAL HepG2 Assay for M19 Transcription Factor (Internal Marker) (AID 2282939). The note with it: HepG2 Attagene CIS-FACTORIAL M19 internal marker reporter; actives raise or lower the signal. In short, it runs like this:
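HepG2 cells transiently transfected with cis-regulated multiplexed reporter units, dosed 24 h. Reporter mRNA quantified by RT-PCR and capillary electrophoresis; internal background marker fitted bidirectionally versus DMSO.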

Experiment [5] in a line: ATG_Ets_CIS: Attagene CIS-FACTORIAL HepG2 Assay for human Erythroblast Transformation Specific (ETS) (AID 2282941). The conditions noted are these: HepG2 ETS cis-reporter transcription, actives raise or lower the signal. An outline of the steps:
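HepG2 cells transfected with multiple cis-regulated reporter units measuring endogenous ETS-driven transcription, 24 h after dosing. Reporter mRNA quantified by RT-PCR with capillary electrophoresis; bidirectional fit relative to DMSO.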

The target in experiment [6] is Hepatocyte nuclear factor 3-beta (Homo sapiens) (UniProt Q9Y261). Briefly: ATG_FoxA2_CIS: Attagene CIS-FACTORIAL HepG2 Assay for human Forkhead box A2 (FOXA2) (AID 2282942). The conditions noted are these: HepG2 cis-reporter transcription factor activity, 24 h; actives raise or lower the signal. An outline of the steps:
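In transiently transfected human HepG2 cells, promoter-driven reporter mRNA levels after 24 h chemical exposure are determined via RT-PCR with capillary electrophoresis. DMSO serves as baseline for bidirectional fitting.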

Experiment [7] can be described thus: ATG_FoxO_CIS: Attagene CIS-FACTORIAL HepG2 Assay for human Forkhead box O (FoxO) (AID 2282943). The conditions noted are these: HepG2 Attagene cis-reporter, FoxO element, mRNA; actives raise or lower the signal. An outline of the steps: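 Endogenous transcription factor activity read from multiplexed cis-promoter reporter transcripts in transiently transfected HepG2, 24 h after dosing. Reporter RNA measured via RT-PCR plus capillary electrophoresis of FAM-labeled products; gain or loss relative to DMSO.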

The nature of experiment [8]: ATG_GATA_CIS: Attagene CIS-FACTORIAL HepG2 Assay for human GATA Binding Protein (AID 2282944). The note with it: HepG2 GATA cis-element reporter, Attagene multiplex mRNA; actives raise or lower the signal. In short, it runs like this:
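HepG2 cells transiently transfected with multiplexed cis-element reporter units measure endogenous GATA activity; after 24 h compound exposure, reporter mRNA quantified by RT-PCR and capillary electrophoresis. Changes fitted in both directions vs DMSO.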

Experiment [9] in a line: ATG_GLI_CIS: Attagene CIS-FACTORIAL HepG2 Assay for human Zinc Finger Protein GLI1 (AID 2282945). The note with it: HepG2, Attagene cis-factorial reporter mRNA, GLI element; actives raise or lower the signal. In short, it runs like this: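 Bidirectional curve fits relative to DMSO, using reporter mRNA levels from RT-PCR plus capillary electrophoresis. Cells were HepG2 transiently carrying cis-regulated reporter constructs, harvested 24 h after dosing.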

Experiment [10] addresses Bile acid receptor (Homo sapiens) (UniProt Q96RI1). Put plainly: ATG_IR1_CIS: Attagene CIS-FACTORIAL HepG2 Assay for human Nuclear Receptor Subfamily 1 Group H Member 4 (NR1H4), IR1 submotif (AID 2282946). The conditions noted are these: IR1 reporter transcription, actives raise or lower the signal. In short, it runs like this: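 Cells (human HepG2) carry transiently transfected cis-promoter reporter transcription units. Compounds are incubated 24 h, total RNA is reverse-transcribed and amplified, and labelled fragments are resolved by capillary electrophoresis. Curves use DMSO as baseline.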

Experiment [11] in a line: ATG_M_32_CIS: Attagene CIS-FACTORIAL HepG2 Assay for M32 Transcription Factor (Internal Marker) (AID 2282949).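 Further: background control marker of the multiplexed CIS panel rather than a real target.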 The conditions noted are these: HepG2 Attagene cis-factorial M32 reporter, mRNA; actives raise or lower the signal. In short, it runs like this:
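Following 24 h chemical exposure of HepG2 cells transiently expressing cis-promoter reporter constructs, reporter transcript levels were determined by RT-PCR with fluorescent labelling and capillary electrophoresis, then fitted bidirectionally against DMSO.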

Experiment [12] can be described thus: ATG_M_06_CIS: Attagene CIS-FACTORIAL HepG2 Assay for M06 Transcription Factor (Internal Marker) (AID 2282950). The note with it: HepG2 Attagene CIS-FACTORIAL M06 internal marker reporter; actives raise or lower the signal. An outline of the steps:
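Internal background marker within multiplexed cis-reporter HepG2 system. Cells transiently transfected, dosed 24 h; reporter mRNA measured by RT-PCR, HpaI digestion and capillary electrophoresis. Bidirectional fit relative to DMSO.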

The target of experiment [13] is Hypoxia-inducible factor 1-alpha (Homo sapiens) (UniProt Q16665). Briefly: ATG_HIF1a_CIS: Attagene CIS-FACTORIAL HepG2 Assay for human Hypoxia Inducible Factor 1 (HIF1A) (AID 2282951). The conditions noted are these: HepG2 Attagene cis-factorial HIF1a reporter transcription; actives raise or lower the signal. An outline of the steps: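 In this multiplexed cell assay, HepG2 cells bearing transfected cis reporters are dosed for 24 h and reporter mRNA is read by RT-PCR plus capillary electrophoresis; signal increases and decreases are both scored against DMSO.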

Experiment [14] has as its target Hepatocyte nuclear factor 6 (Homo sapiens) (UniProt Q9UBC0). Briefly: ATG_HNF6_CIS: Attagene CIS-FACTORIAL HepG2 Assay for human Hepatocyte Nuclear Factor 6 (HNF6) (AID 2282952). The conditions noted are these: HepG2 Attagene cis-factorial HNF6 reporter transcription; actives raise or lower the signal. An outline of the steps: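 HepG2 cells transiently transfected with cis-element-driven multiplexed reporter units measuring endogenous transcription factor activity. After 24 h exposure, reporter mRNA quantified by RT-PCR, FAM-labelled fragments and capillary electrophoresis; bidirectional fitting versus DMSO.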

The target in experiment [15] is Heat shock factor protein 1 (Homo sapiens) (UniProt Q00613). Briefly: ATG_HSE_CIS: Attagene CIS-FACTORIAL HepG2 Assay for human Heat Shock Transcription Factor 1 (HSE) (AID 2282953). The note with it: HepG2 HSE cis-reporter, Attagene RNA transcription; actives raise or lower the signal. An outline of the steps: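 HepG2 cells transfected with cis-promoter reporter units sensing endogenous transcription factor activity; reporter mRNA quantified 24 h post-dose by RT-PCR and capillary electrophoresis of 6-FAM-labelled products. Bidirectional fitting against DMSO.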

Experiment [16] can be described thus: ATG_MRE_CIS: Attagene CIS-FACTORIAL HepG2 Assay for human Metal Responsive Element (MRE) (AID 2282954). The conditions noted are these: HepG2 MRE cis-reporter transcription, Attagene multiplex; actives raise or lower the signal. In short, it runs like this:
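After a 24 h chemical exposure, transiently transfected HepG2 cells yield RNA whose reporter sequences are amplified, FAM-labelled and sized by capillary electrophoresis. Curves are fitted bidirectionally relative to DMSO.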

A short description of experiment [17]: ATG_PBREM_CIS: Attagene CIS-FACTORIAL HepG2 Assay for human Phenobarbital-responsive Enhancer Module (PBREM) (AID 2282955). The note with it: HepG2 PBREM cis-reporter, Attagene multiplexed transcription; actives raise or lower the signal. An outline of the steps: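 After a 24 h incubation with test chemical, transfected HepG2 cells yield total RNA; reporter-specific RT-PCR products are fluorescently labelled, HpaI-digested and resolved by capillary electrophoresis against ROX size standards.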

Experiment [18] can be described thus: ATG_GRE_CIS: Attagene CIS-FACTORIAL HepG2 Assay for human Glucocorticoid Response Elements (GRE) (AID 2282947). The conditions noted are these: HepG2 GRE cis-reporter, Attagene multiplex mRNA; actives raise or lower the signal. An outline of the steps: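 Assay uses human hepatoma HepG2 cells transfected with cis-promoter reporter units, exposed 24 h. mRNA from reporters detected by RT-PCR plus capillary electrophoresis; DMSO serves as negative control and baseline.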

The nature of experiment [19]: ATG_ERE_CIS: Attagene CIS-FACTORIAL HepG2 Assay for Estrogen Response Element (ERE) (AID 2282940). The conditions noted are these: HepG2 ERE cis-reporter, Attagene RNA transcript; actives raise or lower the signal. In short, it runs like this:
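HepG2 cells transiently transfected with multiplexed cis-element reporter units, measuring endogenous transcription factor activity; ERE reporter mRNA quantified after 24 h exposure by RT-PCR, fluorescent labelling, HpaI digestion and capillary electrophoresis. Bidirectional change versus DMSO.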

Sequence of Bile acid receptor (Homo sapiens) (Q96RI1 whole entry, looked up, the tested form may be a part): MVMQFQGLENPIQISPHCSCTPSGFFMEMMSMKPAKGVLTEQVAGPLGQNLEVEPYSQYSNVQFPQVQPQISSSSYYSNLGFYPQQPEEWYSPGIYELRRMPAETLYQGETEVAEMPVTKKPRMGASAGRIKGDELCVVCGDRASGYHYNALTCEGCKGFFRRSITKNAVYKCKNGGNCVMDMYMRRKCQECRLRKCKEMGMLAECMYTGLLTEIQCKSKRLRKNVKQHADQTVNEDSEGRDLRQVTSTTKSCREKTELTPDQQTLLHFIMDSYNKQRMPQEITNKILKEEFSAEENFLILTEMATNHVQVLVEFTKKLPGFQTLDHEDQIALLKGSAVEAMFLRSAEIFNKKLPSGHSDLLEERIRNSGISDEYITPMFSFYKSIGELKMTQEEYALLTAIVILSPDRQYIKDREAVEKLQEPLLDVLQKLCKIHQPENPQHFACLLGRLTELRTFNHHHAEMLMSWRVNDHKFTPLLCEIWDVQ
Sequence of Hepatocyte nuclear factor 6 (Homo sapiens) (Q9UBC0 whole entry, looked up, the tested form may be a part): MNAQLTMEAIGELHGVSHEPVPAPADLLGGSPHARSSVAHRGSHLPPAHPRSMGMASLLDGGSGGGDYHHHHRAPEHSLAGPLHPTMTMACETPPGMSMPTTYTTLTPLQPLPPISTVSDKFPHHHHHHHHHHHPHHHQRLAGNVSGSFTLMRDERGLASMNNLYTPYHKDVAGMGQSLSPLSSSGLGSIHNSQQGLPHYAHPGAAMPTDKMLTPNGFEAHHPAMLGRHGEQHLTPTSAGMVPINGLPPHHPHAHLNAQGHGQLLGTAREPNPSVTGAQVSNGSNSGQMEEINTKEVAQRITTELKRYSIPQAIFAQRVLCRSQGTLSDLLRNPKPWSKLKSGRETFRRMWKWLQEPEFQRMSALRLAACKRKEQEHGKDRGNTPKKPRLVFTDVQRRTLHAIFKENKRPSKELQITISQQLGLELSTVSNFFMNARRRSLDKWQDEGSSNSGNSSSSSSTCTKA
Sequence of Hepatocyte nuclear factor 3-beta (Homo sapiens) (Q9Y261 whole entry, looked up): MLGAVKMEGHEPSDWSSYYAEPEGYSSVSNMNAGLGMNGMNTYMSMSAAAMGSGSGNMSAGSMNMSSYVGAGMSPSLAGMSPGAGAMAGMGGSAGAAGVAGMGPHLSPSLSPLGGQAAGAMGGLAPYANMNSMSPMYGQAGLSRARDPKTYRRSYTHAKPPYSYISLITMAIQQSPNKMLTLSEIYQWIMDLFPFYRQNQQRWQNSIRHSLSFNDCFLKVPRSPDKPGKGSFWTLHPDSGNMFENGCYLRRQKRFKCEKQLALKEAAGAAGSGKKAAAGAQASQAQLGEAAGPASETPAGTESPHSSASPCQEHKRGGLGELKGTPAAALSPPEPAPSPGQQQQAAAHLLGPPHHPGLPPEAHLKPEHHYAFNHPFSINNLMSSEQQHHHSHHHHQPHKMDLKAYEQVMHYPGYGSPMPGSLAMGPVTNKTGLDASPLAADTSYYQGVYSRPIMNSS
Sequence of Hypoxia-inducible factor 1-alpha (Homo sapiens) (Q16665 whole entry, looked up): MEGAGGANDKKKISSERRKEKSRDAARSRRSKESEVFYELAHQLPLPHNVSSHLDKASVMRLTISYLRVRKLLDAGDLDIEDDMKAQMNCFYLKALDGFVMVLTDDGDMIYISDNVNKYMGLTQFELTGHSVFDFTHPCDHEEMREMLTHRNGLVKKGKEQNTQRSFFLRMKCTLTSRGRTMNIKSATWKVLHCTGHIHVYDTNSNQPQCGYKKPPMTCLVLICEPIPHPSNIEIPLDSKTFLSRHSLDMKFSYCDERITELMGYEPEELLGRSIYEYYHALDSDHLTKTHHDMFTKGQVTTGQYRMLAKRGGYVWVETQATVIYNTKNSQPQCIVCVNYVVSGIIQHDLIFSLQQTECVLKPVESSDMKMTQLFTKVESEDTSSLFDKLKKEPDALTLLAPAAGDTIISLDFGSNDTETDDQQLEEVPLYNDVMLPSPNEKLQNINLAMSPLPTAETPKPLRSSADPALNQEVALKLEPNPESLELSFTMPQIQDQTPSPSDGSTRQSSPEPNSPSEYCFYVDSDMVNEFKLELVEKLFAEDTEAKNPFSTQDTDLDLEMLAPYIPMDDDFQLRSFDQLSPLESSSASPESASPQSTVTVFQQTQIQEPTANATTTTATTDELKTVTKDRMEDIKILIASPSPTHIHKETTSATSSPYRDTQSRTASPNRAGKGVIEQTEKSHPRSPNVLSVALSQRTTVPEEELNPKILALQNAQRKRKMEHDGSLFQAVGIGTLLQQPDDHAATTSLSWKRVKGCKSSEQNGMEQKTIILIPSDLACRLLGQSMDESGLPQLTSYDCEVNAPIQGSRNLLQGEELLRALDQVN
Sequence of Heat shock factor protein 1 (Homo sapiens) (Q00613 whole entry, looked up): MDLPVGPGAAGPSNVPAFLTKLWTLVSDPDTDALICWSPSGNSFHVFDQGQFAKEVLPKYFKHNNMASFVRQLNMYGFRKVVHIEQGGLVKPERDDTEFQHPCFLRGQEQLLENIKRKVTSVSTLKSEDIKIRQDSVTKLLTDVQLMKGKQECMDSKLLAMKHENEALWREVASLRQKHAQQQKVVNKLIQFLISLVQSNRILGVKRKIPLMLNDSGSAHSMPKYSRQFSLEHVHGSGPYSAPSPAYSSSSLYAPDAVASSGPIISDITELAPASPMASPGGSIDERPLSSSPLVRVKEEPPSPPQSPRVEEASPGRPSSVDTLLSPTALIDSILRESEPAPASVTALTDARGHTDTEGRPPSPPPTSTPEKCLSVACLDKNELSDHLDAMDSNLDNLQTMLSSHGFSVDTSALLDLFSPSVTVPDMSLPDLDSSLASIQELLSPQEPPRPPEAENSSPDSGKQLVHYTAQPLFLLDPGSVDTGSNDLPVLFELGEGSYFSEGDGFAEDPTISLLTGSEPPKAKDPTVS

In the case of `CC1(C(=O)Nc2ccc(O)c(Cl)c2Cl)CCCCC1`, the outcome in experiment [1], in experiment [2], in experiment [4], in experiment [5], in experiment [6] and in experiment [7] was inactive. Moreover, the result in [8], in experiment [9], in experiment [10], in experiment [11], in [12] and in [13] was inactive. Moreover, the molecule was classed as inactive in [14] and in experiment [15]. The half-maximal activity concentration (AC50) in experiment [3] is 32.2 µM (active); in [16], 50 µM (active); in experiment [17], 5.86 µM (active).
With `CSC1=N[C@@](C)(c2ccccc2)C(=O)N1Nc1ccccc1`, the outcome in [1], in [2], in [4], in experiment [5], in [6] and in experiment [7] was inactive. Further, the molecule was classed as inactive in experiment [8], in [9], in [10], in [18], in experiment [11] and in experiment [12]. Moreover, the molecule was classed as inactive in [14] and in [15]. Also, the AC50 in experiment [3] was 19.9 µM (active); in experiment [16], 50 µM (active); in experiment [17], 21.7 µM (active).
As to `O=[N+]([O-])c1cc(C(F)(F)F)c(Cl)c([N+](=O)[O-])c1Nc1ncc(C(F)(F)F)cc1Cl`, the AC50 in experiment [1] is 15.2 µM (active); in experiment [6] it was 20 µM (active); in experiment [10], 12.9 µM (active); in experiment [18] it was 20.3 µM (active); in experiment [11] it was 18.1 µM (active); in [14], 17.1 µM (active). Further, the result in experiment [1], in [2], in experiment [3], in [4], in experiment [19] and in experiment [5] was inactive. For the same molecule, the outcome in [6], in experiment [7], in [8], in [9], in [10] and in experiment [18] was inactive. In addition, the molecule was classed as inactive in experiment [11], in [12], in [13], in experiment [14], in experiment [15] and in [16]. The result in [17] was inactive.

In general, AC50 refers to the concentration giving half of the maximal activity seen.
